Assay outcomes deposited in PubChem by National Center for Advancing Translational Sciences (NCATS).
Sampled rows, rich in hits. Any-hit rate of the full collection: about 12%.
JMJD2A Tudor: blocks the human JMJD2A Tudor domain | O75164 | AlphaScreen JMJD2A-Tudor / H3K4me3 peptide binding | Potency, µM (doses to about 114 µM), inactives show at the highest dose activity change, negative = inhibition, actives largely listed as inhibitors | hit rate 4.4% among 390,000 | AID 504339; also: % is scaled to controls: 0 for no effect and ±100 for the full control effect; nearly all actives have a fitted effect of over 50% in size
Target sequence (O75164 whole entry, looked up, the tested form may be a part): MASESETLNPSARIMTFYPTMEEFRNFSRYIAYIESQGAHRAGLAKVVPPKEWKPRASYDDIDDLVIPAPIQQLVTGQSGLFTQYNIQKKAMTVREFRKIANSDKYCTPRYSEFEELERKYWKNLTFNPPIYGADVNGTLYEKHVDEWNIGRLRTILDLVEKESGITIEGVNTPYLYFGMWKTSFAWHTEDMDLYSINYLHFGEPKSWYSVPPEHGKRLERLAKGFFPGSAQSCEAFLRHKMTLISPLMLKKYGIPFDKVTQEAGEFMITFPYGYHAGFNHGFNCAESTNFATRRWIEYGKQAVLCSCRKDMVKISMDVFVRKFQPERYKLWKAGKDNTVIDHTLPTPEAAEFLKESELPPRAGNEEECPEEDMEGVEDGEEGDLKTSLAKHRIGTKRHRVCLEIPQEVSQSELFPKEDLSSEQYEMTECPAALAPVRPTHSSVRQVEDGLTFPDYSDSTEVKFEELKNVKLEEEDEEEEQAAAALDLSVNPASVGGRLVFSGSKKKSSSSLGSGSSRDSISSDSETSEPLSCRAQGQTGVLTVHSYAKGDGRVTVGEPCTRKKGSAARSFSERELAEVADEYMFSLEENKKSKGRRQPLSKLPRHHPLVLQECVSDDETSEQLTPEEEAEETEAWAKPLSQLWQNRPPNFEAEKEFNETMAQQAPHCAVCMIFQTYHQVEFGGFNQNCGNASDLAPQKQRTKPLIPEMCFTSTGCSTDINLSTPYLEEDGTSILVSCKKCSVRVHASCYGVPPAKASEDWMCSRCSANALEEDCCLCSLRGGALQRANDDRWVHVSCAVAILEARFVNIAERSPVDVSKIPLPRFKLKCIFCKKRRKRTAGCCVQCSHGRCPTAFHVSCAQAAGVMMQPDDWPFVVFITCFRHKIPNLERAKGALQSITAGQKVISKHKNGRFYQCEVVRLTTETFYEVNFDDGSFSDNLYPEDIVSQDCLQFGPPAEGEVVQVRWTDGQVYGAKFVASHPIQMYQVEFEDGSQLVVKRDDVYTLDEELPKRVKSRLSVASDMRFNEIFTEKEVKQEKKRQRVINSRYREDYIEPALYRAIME
Sfp inh: blocks B. subtilis Sfp PPTase activity. Biochemical Sfp PPTase activity, qHTS. Potency, µM, for inactives: largest response in the series, negative = inhibition, usual class: inhibitors. Q9F4F7. hit rate 3.5% among 310,000;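 also: the enzyme is Sfp with the accession as filed and its product quenches rhodamine fluorescence; 0% = enzyme reaction without inhibitor and -100% = no enzyme wells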
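Reaction rates are the 30-min fluorescence difference (ex 525, em 598 nm) in wells containing 15 nM Sfp, 5 uM rhodamine-CoA and 12.5 uM BHQ-2-YbbR at pH 7.6 with 10 mM MgCl2.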
HP1b binding inh: blocks HP1-beta chromodomain binding to methylated histone tails; AlphaScreen HP1-beta / biotin-H3K9me3 peptide binding; P83916; hit rate 0.56% among 390,000; Potency, µM (doses to about 114 µM), for the others: at the top dose activity change, negative = inhibition, usual class: inhibitors; AID 540317; also: nearly all actives have a fitted effect of over 70% in size
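Compound inhibition of the preformed complex between 50 nM HP1-beta and 50 nM biotinylated H3K9me3 peptide was read by AlphaScreen. Buffer was PBS pH 7.4 with 0.01% Tween-20. Incubations ran 30 min at room temperature, with 10 ug/mL donor/acceptor beads.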
G9a block: G9a (human) methyltransferase inhibition. Potency, µM (doses to about 102 µM), for the others: at the highest dose activity, negative = inhibition, usual class: inhibitors. Q96KQ7. AID 504332. G9a H3K9 monomethylation, AlphaScreen, 2 h. hit rate 8.8% among 350,000; also: % is scaled to controls: 0 for no effect and ±100 for the full control effect; nearly all actives have a fitted effect of over 75% in size
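Chemiluminescent proximity detection of H3K9 monomethylation, read after 10 min bead incubation in the dark. Reaction: 20 nM G9a, 500 nM biotin-H3K9 peptide, 20 uM SAM cofactor, 2 h, room temperature, following 15 min enzyme-compound preincubation.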
BAZ2B inh: blocks human BAZ2B | AlphaScreen BAZ2B-H3K14Ac peptide displacement | Potency, µM (titrated, usually from 114 µM), without a hit: at the top dose activity change, negative = inhibition, actives largely listed as inhibitors | hit rate 4.4% among 360,000; also: % is scaled to controls: 0 for no effect and ±100 for the full control effect; nearly all actives have a fitted effect of over 60% in size
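AlphaScreen displacement: compounds (up to 110uM) incubated 30 min at room temperature with a preformed 50 nM BAZ2B/50 nM biotinylated H3K14Ac peptide complex in PBS pH 7.4 with Tween-20. Donor and acceptor beads at 10 ug/mL final added, 20 min light-protected before reading.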
Active calls of the source: *; [ ] = another dose, or the depositor's remark. Calls follow the shape of the dose curve; as a rule, active = well fitted curve in the direction sought with a large enough effect; inconclusive = small, poorly fitted or top-dose-only effect, or another doubt; inactive = no such curve, though single readings can be large; an effect the other way counts as inactive or inconclusive. Potency is read from the fitted curve at half-maximal effect.

Screening CC1CCN(c2ccc(/C=N\Nc3nncn3N)cc2[N+](=O)[O-])CC1 returned JMJD2A Tudor inconclusive, Sfp inh 79µM*, HP1b binding inh -35%, G9a block inconclusive and BAZ2B inh inconclusive.
Clc1ccc(C(Cn2ccnc2)OCc2c(Cl)cccc2Cl)c(Cl)c1 (stereo not drawn) was read as JMJD2A Tudor inconclusive, HP1b binding inh -25%, G9a block 7.9µM* and BAZ2B inh 32µM*.
CCOC(=O)C1CCN(C(=O)c2[nH]c3ccc(OC)cc3c2C)CC1 was read as JMJD2A Tudor -5%, Sfp inh 7%, HP1b binding inh 9%, G9a block -4% and BAZ2B inh -3%.
For C/C(=N\Nc1nc(C)cc(C)n1)c1ccc(N2CCOCC2)cc1 the results were JMJD2A Tudor -21%, Sfp inh 6%, HP1b binding inh 34%, G9a block -1% and BAZ2B inh -10%.
COCCSc1ccccc1C(=O)NCCc1ccccc1 was read as JMJD2A Tudor -8%, Sfp inh 56µM*, HP1b binding inh 30%, G9a block 18µM* and BAZ2B inh -2%.
C/C(=N\Nc1nc2ccccc2[nH]1)c1ccc(N2CCOCC2)cc1 was read as JMJD2A Tudor 35µM*, Sfp inh -23%, HP1b binding inh inconclusive, G9a block 50µM* and BAZ2B inh 20µM*.
`Cn1c(=O)c2c(nc(Oc3ccccc3N)n2C)n(C)c1=O` gave JMJD2A Tudor -13%, Sfp inh 14%, HP1b binding inh 20%, G9a block -2% and BAZ2B inh -10%.
`Cc1c(C(=O)Nc2ccccc2N2CCN(C)CC2)oc2ccc(F)cc12` gave JMJD2A Tudor inconclusive, HP1b binding inh inconclusive, G9a block 32µM* and BAZ2B inh -31%.
Screening O=C1ON=C(c2ccc(Cl)c([N+](=O)[O-])c2)/C1=C/c1cccc([N+](=O)[O-])c1O returned JMJD2A Tudor 20µM*, HP1b binding inh 7%, G9a block inconclusive and BAZ2B inh 6%.
For O=C(O)c1ccccc1C(=O)Nc1ccc(-n2ccc(C(F)(F)F)n2)cc1 the results were JMJD2A Tudor -1%, Sfp inh 20%, HP1b binding inh 30%, G9a block 79µM* and BAZ2B inh -5%.
Screening O=C(c1ccco1)C(O)c1ccco1 (stereo not drawn) returned JMJD2A Tudor -10%, Sfp inh 12%, HP1b binding inh 22%, G9a block 50µM* and BAZ2B inh -13%.
Clc1cccc(C2Nc3cccc4cccc(c34)N2)c1Cl was read as JMJD2A Tudor 50µM*, Sfp inh 0%, HP1b binding inh inconclusive, G9a block 24%[0.501 µM] and BAZ2B inh 40µM*.
Screening CCN1CCN(Cc2ccc(NC(=O)c3cc(NC(=O)c4cc5cccc(OC)c5o4)cc(OC)c3)cc2C(F)(F)F)CC1 returned JMJD2A Tudor inconclusive, Sfp inh 45µM*, HP1b binding inh 8%, G9a block inconclusive and BAZ2B inh inconclusive.
For Cc1ccccc1NC(=O)c1c(O)c2cccc3c2n(c1=O)CC3 the results were Sfp inh 16%, G9a block -3% and BAZ2B inh 9%.
For CCCCCC(=O)Oc1cccc(N2C(=O)C3CCCCC3C2=O)c1 (stereo not drawn) the results were JMJD2A Tudor -11%[11.4 µM], Sfp inh 7%, HP1b binding inh 8%, G9a block -8% and BAZ2B inh -5%.
`CCOC(=O)c1cnn(-c2ccc(C(F)(F)F)cn2)c1N` gave JMJD2A Tudor -5%, Sfp inh 2%, HP1b binding inh 30%, G9a block 8%[59 µM] and BAZ2B inh -5%.
For O=C(CSc1ccc(Cl)cc1)Nc1ccccc1N1CCN(C(=O)c2ccccc2)CC1 the results were JMJD2A Tudor -29%, Sfp inh 0%, HP1b binding inh 3%, G9a block -11% and BAZ2B inh -32%.
`CC/C(C)=N/NS(=O)(=O)c1ccc(C)c([N+](=O)[O-])c1` gave JMJD2A Tudor -10%, Sfp inh inconclusive, HP1b binding inh 16%, G9a block inconclusive and BAZ2B inh 2%.
Screening Cc1ccnc(NC(=O)c2sc3cc(Cl)ccc3c2Cl)c1 returned JMJD2A Tudor -1%, Sfp inh 18%, HP1b binding inh 25%, G9a block 13%[59 µM] and BAZ2B inh -7%.
O=C(NC1CCCCC1)C1CCN(c2nccs2)CC1 was read as JMJD2A Tudor 79µM*, Sfp inh 9%, HP1b binding inh -20%, G9a block -23%[59 µM] and BAZ2B inh 6%.
`CCN(CCCC(=O)c1ccc(F)cc1)CCc1ccccc1` gave JMJD2A Tudor -21%, Sfp inh 3%, HP1b binding inh 75% and BAZ2B inh 0%.
O=C(CSc1ccc2nnc(-c3cccnc3)n2n1)Nc1ccccc1 was read as JMJD2A Tudor -23%, Sfp inh -6%, HP1b binding inh 41%, G9a block 50µM* and BAZ2B inh -11%.
For CCOc1ccc(NC(=O)c2c3c(nc4ccccc24)CCC3)cc1 the results were JMJD2A Tudor -9%, Sfp inh -26%, HP1b binding inh 20%, G9a block inconclusive and BAZ2B inh -5%.
Screening Cc1c(NS(=O)(=O)c2cccc(C(=O)O)c2)c(=O)n(-c2ccccc2)n1C returned JMJD2A Tudor 9%, Sfp inh 7%, HP1b binding inh 71%, G9a block -3%[59 µM] and BAZ2B inh -12%.
For CN(C)c1ccc(C(c2ccc(N(C)C)cc2)c2ccc([N+](=O)[O-])cc2)cc1 the results were JMJD2A Tudor 10µM*, Sfp inh 10%, HP1b binding inh 8.9µM*, G9a block 5µM* and BAZ2B inh 6.3µM*.
COc1ccc(Nc2c(-c3cccc(O)c3)nc3cnccn23)cc1 was read as JMJD2A Tudor inconclusive, HP1b binding inh -34%, G9a block inconclusive and BAZ2B inh inconclusive.
For COc1cccc(Nc2ncc3nc(CCc4ccccc4)c(=O)n(C)c3n2)c1 the results were Sfp inh 12% and G9a block 6%[0.501 µM].
For Cc1cccc(/C=C/c2onc(C)c2S(=O)(=O)N2CCC(C(=O)N3CCCCCC3)CC2)c1 the results were JMJD2A Tudor -17%, Sfp inh 6%, HP1b binding inh 26%, G9a block 1%[59 µM] and BAZ2B inh -21%.
`CCN(CC)CCCN1C(=O)C(O)=C(C(=O)c2cc3ccccc3o2)C1c1ccccn1` (stereo not drawn) gave JMJD2A Tudor 1%[11.4 µM], Sfp inh 8%, HP1b binding inh -3%, G9a block inconclusive and BAZ2B inh -26%.
For Cc1cc2nc3c(=O)n(C)c(=O)n(C)c3nc2cc1N=CN(C)C the results were JMJD2A Tudor -12%, HP1b binding inh 16%, G9a block 16µM* and BAZ2B inh 3%.
`O=C(/C=C/c1ccco1)Nc1cc(Cl)ccc1C(=O)O` gave JMJD2A Tudor inconclusive, Sfp inh 56µM*, HP1b binding inh -6%, G9a block 8.9µM* and BAZ2B inh inconclusive.
